Reference: the supplement of paper PMC6411743
± gives the standard deviation of the averaged measurements. About 5,400 targets were measured; listed, in parts, are those with the largest changes and a random draw of the rest.

Compound: Nc1nc2c(ncn2[C@@H]2O[C@H](COP(=O)(O)OP(=O)(O)OP(=O)(O)O)[C@@H](O)[C@H]2O)c(=O)[nH]1 [guanosine triphosphate]
Assay: NP40-soluble protein abundance relative to vehicle (solubility fold change) (ratio); higher = more soluble protein in presence of GTP
Procedure, shortened: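 Across three independent experiments, values are fold changes against the detergent-processed vehicle for each replicate, based on vsn-normalised intensities. The samples were Jurkat crude lysate treated with eight concentrations (0.1 to 10 mM) for 10 min at room temperature and then 3 min at 37 °C. Lysate was solubilised with 0.8% NP40 and benzonase, ultracentrifuged, and the supernatant analysed by TMT-labelled LC-MS/MS.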

Sequence of UniProt Q9Y483 (Q9Y483 whole entry, one chain of several): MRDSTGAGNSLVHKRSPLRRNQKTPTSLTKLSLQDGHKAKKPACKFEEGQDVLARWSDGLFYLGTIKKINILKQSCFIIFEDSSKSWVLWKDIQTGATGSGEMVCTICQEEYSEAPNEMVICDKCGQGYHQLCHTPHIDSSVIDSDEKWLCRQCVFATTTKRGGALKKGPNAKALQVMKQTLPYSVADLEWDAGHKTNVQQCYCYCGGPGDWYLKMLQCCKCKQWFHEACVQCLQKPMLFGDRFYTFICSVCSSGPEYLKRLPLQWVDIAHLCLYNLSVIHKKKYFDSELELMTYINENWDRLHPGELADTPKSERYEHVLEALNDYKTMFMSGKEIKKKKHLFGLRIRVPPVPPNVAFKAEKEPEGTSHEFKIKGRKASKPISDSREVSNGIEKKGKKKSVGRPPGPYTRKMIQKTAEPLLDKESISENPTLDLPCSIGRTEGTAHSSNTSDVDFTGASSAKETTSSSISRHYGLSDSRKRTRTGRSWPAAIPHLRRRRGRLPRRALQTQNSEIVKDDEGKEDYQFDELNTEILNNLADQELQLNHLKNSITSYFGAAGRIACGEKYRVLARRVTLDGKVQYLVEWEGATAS
Sequence of UniProt Q9BZL6 (Q9BZL6 whole entry, one chain of several): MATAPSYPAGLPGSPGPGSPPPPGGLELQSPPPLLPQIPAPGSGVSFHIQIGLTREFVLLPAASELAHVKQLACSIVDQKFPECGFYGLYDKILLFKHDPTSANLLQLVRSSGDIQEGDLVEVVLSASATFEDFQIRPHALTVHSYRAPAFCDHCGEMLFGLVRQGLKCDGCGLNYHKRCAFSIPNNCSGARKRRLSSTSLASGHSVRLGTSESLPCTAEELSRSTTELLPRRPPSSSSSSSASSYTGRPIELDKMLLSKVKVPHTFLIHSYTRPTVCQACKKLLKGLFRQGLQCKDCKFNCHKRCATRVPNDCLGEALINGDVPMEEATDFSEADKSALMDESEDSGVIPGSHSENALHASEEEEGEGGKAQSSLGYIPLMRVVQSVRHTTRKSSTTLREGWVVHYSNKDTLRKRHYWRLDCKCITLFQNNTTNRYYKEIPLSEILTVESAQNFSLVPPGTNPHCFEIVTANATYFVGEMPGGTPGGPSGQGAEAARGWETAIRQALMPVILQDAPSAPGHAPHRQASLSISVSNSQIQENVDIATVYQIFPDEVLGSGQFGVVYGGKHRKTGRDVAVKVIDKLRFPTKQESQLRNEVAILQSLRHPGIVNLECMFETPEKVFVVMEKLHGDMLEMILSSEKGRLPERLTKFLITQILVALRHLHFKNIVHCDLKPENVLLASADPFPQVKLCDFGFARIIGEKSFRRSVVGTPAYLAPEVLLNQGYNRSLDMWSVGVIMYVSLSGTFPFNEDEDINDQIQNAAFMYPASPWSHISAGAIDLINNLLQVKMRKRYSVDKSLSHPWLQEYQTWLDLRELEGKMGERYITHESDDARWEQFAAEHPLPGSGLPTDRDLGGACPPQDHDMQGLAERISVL
Sequence of UniProt P09884 (P09884 whole entry, one chain of several): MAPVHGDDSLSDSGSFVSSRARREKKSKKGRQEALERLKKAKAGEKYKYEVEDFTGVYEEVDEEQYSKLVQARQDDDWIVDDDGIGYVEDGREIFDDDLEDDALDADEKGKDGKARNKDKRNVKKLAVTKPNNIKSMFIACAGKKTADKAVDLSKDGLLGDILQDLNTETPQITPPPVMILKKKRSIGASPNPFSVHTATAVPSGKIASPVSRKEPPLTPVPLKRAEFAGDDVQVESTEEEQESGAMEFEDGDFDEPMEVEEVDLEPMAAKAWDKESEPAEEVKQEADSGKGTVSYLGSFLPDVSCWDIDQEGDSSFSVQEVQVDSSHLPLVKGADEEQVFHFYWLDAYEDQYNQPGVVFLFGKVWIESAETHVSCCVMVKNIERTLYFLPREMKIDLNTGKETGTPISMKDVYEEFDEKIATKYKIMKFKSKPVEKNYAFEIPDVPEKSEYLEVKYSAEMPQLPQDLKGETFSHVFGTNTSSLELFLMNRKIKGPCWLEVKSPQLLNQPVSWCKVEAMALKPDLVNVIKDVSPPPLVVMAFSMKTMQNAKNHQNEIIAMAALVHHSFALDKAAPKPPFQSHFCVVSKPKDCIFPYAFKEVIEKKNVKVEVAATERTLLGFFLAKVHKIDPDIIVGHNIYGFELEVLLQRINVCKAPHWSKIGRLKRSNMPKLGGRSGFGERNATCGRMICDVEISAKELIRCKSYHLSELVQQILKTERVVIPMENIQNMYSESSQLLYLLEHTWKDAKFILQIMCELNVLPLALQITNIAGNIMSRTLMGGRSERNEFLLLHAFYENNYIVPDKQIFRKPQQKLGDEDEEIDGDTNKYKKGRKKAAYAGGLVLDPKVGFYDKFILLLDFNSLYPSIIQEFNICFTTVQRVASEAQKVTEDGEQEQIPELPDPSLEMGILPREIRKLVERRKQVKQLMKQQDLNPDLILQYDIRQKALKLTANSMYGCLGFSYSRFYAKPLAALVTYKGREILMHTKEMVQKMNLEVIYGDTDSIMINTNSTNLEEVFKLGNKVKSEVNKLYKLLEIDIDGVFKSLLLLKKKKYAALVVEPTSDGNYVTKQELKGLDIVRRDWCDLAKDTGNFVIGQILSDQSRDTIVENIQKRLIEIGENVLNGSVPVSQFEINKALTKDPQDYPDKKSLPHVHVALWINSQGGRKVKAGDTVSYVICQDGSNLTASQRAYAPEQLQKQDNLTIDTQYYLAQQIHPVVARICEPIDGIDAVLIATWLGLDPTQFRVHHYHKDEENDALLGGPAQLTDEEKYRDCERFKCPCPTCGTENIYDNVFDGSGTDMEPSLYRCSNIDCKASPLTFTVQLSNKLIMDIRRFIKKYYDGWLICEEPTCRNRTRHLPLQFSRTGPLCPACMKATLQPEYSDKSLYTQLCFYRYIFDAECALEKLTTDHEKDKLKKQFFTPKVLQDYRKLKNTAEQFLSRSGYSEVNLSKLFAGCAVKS
Sequence of UniProt Q9Y3T6 (Q9Y3T6 whole entry, one chain of several): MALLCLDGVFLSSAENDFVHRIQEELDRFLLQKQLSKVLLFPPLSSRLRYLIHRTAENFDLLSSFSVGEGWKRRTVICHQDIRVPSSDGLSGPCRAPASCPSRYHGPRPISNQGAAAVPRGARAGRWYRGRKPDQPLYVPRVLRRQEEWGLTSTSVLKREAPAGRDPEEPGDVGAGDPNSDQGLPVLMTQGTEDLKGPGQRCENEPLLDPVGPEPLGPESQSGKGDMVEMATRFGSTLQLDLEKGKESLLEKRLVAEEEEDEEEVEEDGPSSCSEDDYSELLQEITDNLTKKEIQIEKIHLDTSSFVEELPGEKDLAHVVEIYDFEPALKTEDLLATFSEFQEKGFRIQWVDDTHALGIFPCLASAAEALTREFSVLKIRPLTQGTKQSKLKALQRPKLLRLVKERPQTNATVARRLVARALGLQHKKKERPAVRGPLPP
Sequence of UniProt P11802 (P11802 whole entry, one chain of several): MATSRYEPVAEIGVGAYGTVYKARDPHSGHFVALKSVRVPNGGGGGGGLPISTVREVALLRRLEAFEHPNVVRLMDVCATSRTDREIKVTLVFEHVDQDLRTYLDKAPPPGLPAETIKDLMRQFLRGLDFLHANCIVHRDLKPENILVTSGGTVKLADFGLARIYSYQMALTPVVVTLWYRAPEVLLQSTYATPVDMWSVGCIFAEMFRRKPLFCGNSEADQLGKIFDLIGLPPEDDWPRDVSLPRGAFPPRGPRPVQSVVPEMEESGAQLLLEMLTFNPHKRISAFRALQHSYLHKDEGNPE
Sequence of UniProt A2RUS2 (A2RUS2 whole entry, one chain of several): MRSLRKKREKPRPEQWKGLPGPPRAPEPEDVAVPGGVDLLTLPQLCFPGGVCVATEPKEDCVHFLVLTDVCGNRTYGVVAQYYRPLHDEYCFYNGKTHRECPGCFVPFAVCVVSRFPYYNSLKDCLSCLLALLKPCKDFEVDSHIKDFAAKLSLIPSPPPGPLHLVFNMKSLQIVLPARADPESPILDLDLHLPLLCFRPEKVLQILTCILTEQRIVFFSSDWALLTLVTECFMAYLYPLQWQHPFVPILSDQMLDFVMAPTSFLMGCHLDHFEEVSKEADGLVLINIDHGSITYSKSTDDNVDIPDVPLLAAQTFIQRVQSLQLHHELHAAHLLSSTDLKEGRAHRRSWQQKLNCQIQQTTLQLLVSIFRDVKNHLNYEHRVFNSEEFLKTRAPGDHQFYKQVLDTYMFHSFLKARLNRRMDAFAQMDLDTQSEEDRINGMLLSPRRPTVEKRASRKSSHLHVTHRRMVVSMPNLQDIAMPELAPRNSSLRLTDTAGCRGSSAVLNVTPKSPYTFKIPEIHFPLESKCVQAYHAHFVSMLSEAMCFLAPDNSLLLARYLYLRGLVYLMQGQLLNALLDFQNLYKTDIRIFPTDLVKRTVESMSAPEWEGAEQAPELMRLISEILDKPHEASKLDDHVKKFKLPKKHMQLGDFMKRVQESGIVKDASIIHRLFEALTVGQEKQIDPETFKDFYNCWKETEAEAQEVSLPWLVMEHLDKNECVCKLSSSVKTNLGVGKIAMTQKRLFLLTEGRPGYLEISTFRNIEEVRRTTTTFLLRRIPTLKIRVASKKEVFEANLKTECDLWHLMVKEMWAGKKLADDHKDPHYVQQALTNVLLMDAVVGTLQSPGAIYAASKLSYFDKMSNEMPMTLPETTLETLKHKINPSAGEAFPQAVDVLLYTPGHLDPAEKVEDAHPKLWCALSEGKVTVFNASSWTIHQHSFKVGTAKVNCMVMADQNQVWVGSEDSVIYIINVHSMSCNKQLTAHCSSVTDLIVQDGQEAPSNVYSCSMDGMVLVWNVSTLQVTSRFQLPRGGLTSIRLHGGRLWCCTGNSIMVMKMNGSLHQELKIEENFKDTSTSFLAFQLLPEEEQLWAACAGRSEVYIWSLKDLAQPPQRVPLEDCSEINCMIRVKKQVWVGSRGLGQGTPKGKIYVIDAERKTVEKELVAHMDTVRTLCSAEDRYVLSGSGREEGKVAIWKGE
Sequence of UniProt P05161 (P05161 whole entry, one chain of several): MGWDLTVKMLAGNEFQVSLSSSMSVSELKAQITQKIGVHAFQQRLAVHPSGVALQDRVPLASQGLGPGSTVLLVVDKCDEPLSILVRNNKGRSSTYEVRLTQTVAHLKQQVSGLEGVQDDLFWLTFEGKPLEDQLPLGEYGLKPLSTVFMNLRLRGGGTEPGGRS

Target	NP40-soluble protein abundance (concentration: 0.1mM)	NP40-soluble protein abundance (concentration: 0.5mM)	NP40-soluble protein abundance (concentration: 1mM)	NP40-soluble protein abundance (concentration: 2mM)	NP40-soluble protein abundance (concentration: 4mM)	NP40-soluble protein abundance (concentration: 6mM)	NP40-soluble protein abundance (concentration: 8mM)	NP40-soluble protein abundance (concentration: 10mM)
A0A0A6YYH1|H0YLI7|P59780|Q7Z6K5-2 (UniProt Q7Z6K5+P59780+H0YLI7)	1.04 ± 0.012	1.07 ± 0.045	1.06 ± 0.099	1.03 ± 0.044	0.986 ± 0.04	1.01 ± 0.076	0.989 ± 0.017	0.992 ± 0.049
E9PF32|H0YAY3|A2RUS2|A2RUS2-2 (UniProt A2RUS2)	1.1 ± 0.17	1.13 ± 0.069	1.05 ± 0.038	1.1 ± 0.19	1.1 ± 0.12	1.1 ± 0.011	1 ± 0.14	1.01 ± 0.11
G3V583|Q8N128|Q8N128-2 (UniProt Q8N128)	0.912 ± 0.089	0.928 ± 0.084	0.869 ± 0.13	0.94 ± 0.16	0.887 ± 0.16	0.861 ± 0.14	0.87 ± 0.1	0.902 ± 0.14
F5H8D7|P18887 (UniProt P18887)	0.976 ± 0.073	1.02 ± 0.085	1.04 ± 0.081	1 ± 0.1	1.03 ± 0.098	1.06 ± 0.1	1.13 ± 0.1	1.1 ± 0.12
G5E953|Q13615|Q13615-2|Q13615-3 (UniProt Q13615)	1.01 ± 0.036	0.987 ± 0.04	0.978 ± 0.063	0.953 ± 0.034	0.976 ± 0.045	0.963 ± 0.065	1 ± 0.042	0.971 ± 0.028
F8VTV8|F8VWX7|F8VYH9|P11802 (UniProt P11802)	0.977 ± 0.13	1.06 ± 0.048	0.999 ± 0.041	1.05 ± 0.071	1.06 ± 0.056	1.02 ± 0.049	0.995 ± 0.04	0.973 ± 0.015
A0A096LNZ9|A0A096LPJ4|P05161 (UniProt P05161)	0.9514 ± 0.0057	0.961 ± 0.023	0.899 ± 0.019	0.888 ± 0.02	0.869 ± 0.026	0.885 ± 0.035	0.83 ± 0.034	0.836 ± 0.034
E9PK67|E9PNI7|Q53GL7 (UniProt Q53GL7)	1.05 ± 0.097	1.06 ± 0.12	0.954 ± 0.041	1.01 ± 0.15	0.982 ± 0.12	0.935 ± 0.11	0.949 ± 0.019	0.949 ± 0.08
A0A0A0MSJ9|Q15283|Q15283-2 (UniProt Q15283)	1.05 ± 0.057	1.07 ± 0.065	0.985 ± 0.018	0.998 ± 0.04	1.01 ± 0.054	0.967 ± 0.048	0.94 ± 0.067	0.927 ± 0.13
A0A087WY71|Q96CW1|Q96CW1-2 (UniProt Q96CW1)	1.09 ± 0.11	1.12 ± 0.17	0.947 ± 0.078	1.04 ± 0.16	1.04 ± 0.14	1.03 ± 0.13	0.941 ± 0.023	0.95 ± 0.09
G3XAG1|Q96ME7|Q96ME7-3 (UniProt Q96ME7)	1.1 ± 0.013	1.17 ± 0.055	1.27 ± 0.04	1.445 ± 0.014	1.74 ± 0.059	1.88 ± 0.079	2.01 ± 0.13	2.17 ± 0.081
A0A087WU64|A6NMQ1|P09884 (UniProt P09884)	1.06 ± 0.025	1.07 ± 0.035	1.01 ± 0.047	1.02 ± 0.057	1.01 ± 0.033	0.994 ± 0.028	1.01 ± 0.051	0.973 ± 0.029
B4DZG1|Q9Y483|Q9Y483-3|Q96G26|Q9Y483-2|Q9Y483-4 (UniProt Q9Y483)	1.11 ± 0.061	1.09 ± 0.032	1.16 ± 0.044	1.26 ± 0.074	1.4 ± 0.068	1.45 ± 0.095	1.64 ± 0.2	1.78 ± 0.18
E7EN86|P52747|P52747-2|P52747-3 (UniProt P52747)	1.06 ± 0.038	1.03 ± 0.024	0.988 ± 0.058	0.94 ± 0.013	0.988 ± 0.076	0.939 ± 0.055	1.03 ± 0.013	1.02 ± 0.045
F2Z3N7|C9JZ87|Q9NUM4 (UniProt Q9NUM4)	0.98 ± 0.036	0.932 ± 0.076	1.15 ± 0.077	1.06 ± 0.048	0.84 ± 0.18	0.949 ± 0.045	0.989 ± 0.051	0.969 ± 0.078
A0A0U1RR32|A0A0U1RRH7|P04908|P0C0S8|P20671|Q6FI13|Q7L7L0|Q93077|Q96KK5|Q99878 (UniProt Q99878+Q7L7L0+Q6FI13+Q93077+P20671+P0C0S8+Q96KK5+P04908)	1.01 ± 0.11	0.7204 ± 0.0051	1.26 ± 0.37	1.24 ± 0.024	1.76 ± 0.48	1.92 ± 0.49	1.4 ± 0.53	2.39 ± 1.2
E9PKP7|E9PLT2|P17480|P17480-2 (UniProt P17480)	1.02 ± 0.025	1 ± 0.036	1.08 ± 0.025	1.2 ± 0.079	1.31 ± 0.074	1.45 ± 0.066	1.5 ± 0.053	1.87 ± 0.13
A0A087WWS1|Q96FV9 (UniProt Q96FV9)	1.1 ± 0.016	1.24 ± 0.086	1.41 ± 0.19	1.76 ± 0.41	2.08 ± 0.62	2.26 ± 0.76	2.37 ± 0.83	2.4 ± 0.91
MYO1G (UniProt B0I1T2)	1.12 ± 0.027	1.47 ± 0.26	1.95 ± 0.34	2.5 ± 0.51	2.75 ± 0.45	2.67 ± 0.49	2.58 ± 0.3	2.35 ± 0.31
B3KS98|O15372 (UniProt O15372)	0.992 ± 0.07	1.01 ± 0.088	1.03 ± 0.075	1.08 ± 0.15	1.27 ± 0.25	1.42 ± 0.28	1.6 ± 0.34	1.8 ± 0.36
B4DTS2|Q9BZL6 (UniProt Q9BZL6)	1.02 ± 0.021	1.04 ± 0.034	0.992 ± 0.053	1.02 ± 0.055	1 ± 0.059	0.97 ± 0.031	0.946 ± 0.045	0.946 ± 0.033
E9PG35|E9PHF7|F5GYT8|Q96RQ3|G5E9X5 (UniProt Q96RQ3)	1.04 ± 0.093	1.07 ± 0.078	1.02 ± 0.16	1.08 ± 0.11	1.09 ± 0.15	1.08 ± 0.077	1.05 ± 0.19	1.03 ± 0.13
E7EPN9|Q9Y520|Q9Y520-4|Q9Y520-5|Q9Y520-7 (UniProt Q9Y520)	1.01 ± 0.02	1.01 ± 0.054	1.1 ± 0.063	1.14 ± 0.073	1.24 ± 0.057	1.36 ± 0.075	1.53 ± 0.14	1.7 ± 0.2
A0A0R4J2E2|Q9Y3T6|A0A0D9SG39|E5RHX3|E5RIK1|E5RIQ4 (UniProt Q9Y3T6)	0.88 ± 0.0067	0.877 ± 0.017	0.961 ± 0.019	0.923 ± 0.048	0.94794 ± 0.00022	0.908 ± 0.017	0.89 ± 0.034	0.9192 ± 0.0019
